Assay outcomes as filed in PubChem BioAssay.
CHRM4 agonist = agonists of human muscarinic M4 receptor (CHRM4) | P08173 | CHO-K1 hM4/Gqi5, Fluo-8 calcium fluorescence; vehicle 0%, full acetylcholine response 100% | activation, % at 3 µM | 360,000 tested, 0.14% active | AID 624127;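 active = activation above the run mean over all test wells plus 3 SD, cut at about 32% in these data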;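 note: peak over basal fluorescence ratio per well then scaled between controls; 0% = DMSO wells and 100% = acetylcholine at EC100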
M4 PAM = CHRM4 positive allosteric modulation; 360,000 tested, 0.4% active; activation, % at 3 µM; CHO-K1 hM4/Gqi5, Fluo-8 calcium fluorescence, ACh EC20; 0% = ACh EC20, 100% = maximal ACh; P08173;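 active = activation above its plate's cutoff, the mean activation of sample wells plus 3 SD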
M1 PAM = potentiates human M1 receptor response to acetylcholine; P11229; CHO-K1 hM1, Fluo-8 calcium fluorescence, ACh EC20; 0% = ACh EC20, 100% = maximal ACh; activation, % at 3 µM; 360,000 tested, 0.088% active; in the data active = activation above about 19%, passing the limit was not always enough
Target sequence (P11229 whole entry, looked up): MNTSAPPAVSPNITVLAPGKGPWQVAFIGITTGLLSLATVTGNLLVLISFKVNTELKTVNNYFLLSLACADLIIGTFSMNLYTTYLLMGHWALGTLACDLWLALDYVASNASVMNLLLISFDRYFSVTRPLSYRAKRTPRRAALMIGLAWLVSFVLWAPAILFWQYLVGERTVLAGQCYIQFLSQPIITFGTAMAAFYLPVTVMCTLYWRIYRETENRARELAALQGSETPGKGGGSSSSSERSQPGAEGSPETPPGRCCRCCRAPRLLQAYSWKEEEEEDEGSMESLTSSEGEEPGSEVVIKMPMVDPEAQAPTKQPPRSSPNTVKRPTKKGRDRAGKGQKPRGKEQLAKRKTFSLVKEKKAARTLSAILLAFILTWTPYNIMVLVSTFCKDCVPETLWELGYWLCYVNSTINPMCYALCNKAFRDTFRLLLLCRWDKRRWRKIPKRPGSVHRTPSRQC
M4 antag = antagonists of human muscarinic M4 receptor (CHRM4). inhibition, % at 3 µM. CHO-hM4 cells, ACh EC80, Fluo-8 calcium fluorescence. P08173. 360,000 tested, 0.73% active;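 active = inhibition above its plate's cutoff, the mean inhibition of sample wells plus 3 SD, cut at about 27% in these data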;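 note: 0% = acetylcholine EC80 with DMSO and 100% = DMSO without agonist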
M1 antag = blocks human M1 muscarinic receptor; AID 588852; CHO-K1 hM1, Fluo-8 calcium fluorescence, ACh EC80 antagonist; inhibition, % at 3 µM; 360,000 tested, 1.3% active; P11229;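 active = percent inhibition above its own plate's cutoff, namely the mean of that plate's compound wells plus 3 SD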;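 note: peak over basal fluorescence ratio during 140 s after agonist addition; 0% = ACh EC80 plus DMSO and 100% = DMSO alone without agonist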
CHRM1 agonist = human M1 muscarinic receptor agonism; P11229; CHO-K1 hM1, Fluo-8 calcium fluorescence, agonist mode; 0% DMSO, 100% acetylcholine EC100; activation, % at 3 µM; 360,000 tested, 0.33% active;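 active = activation above the run's mean compound activation plus 3 SD, cut at about 16% in these data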;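 note: peak over basal fluorescence ratio within a 140 s kinetic read after compound addition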
Starred values were filed as active, the others as inactive. A selection: hits, their analogues and other compounds. The true share with any hit is near 2.2%.

SMILES	CHRM4 agonist	M4 PAM	M1 PAM	M4 antag	M1 antag	CHRM1 agonist
CCCCOC(=O)C1CN(c2ccccc2)N=C1C(=O)OCC (stereo not given)	-0.7	20.5*	5.9	-7.9	-20.4	-12.2
CCOC(=O)c1sc(NC(=O)c2cccs2)cc1C	1.2	6.8	7.6	1.3	-16.5	-3.8
CCN(CC)c1ccc(C2CC(=O)NC3=C2C(=O)CC(C)(C)C3)cc1 (stereo not given)	-0.9	-12.3	-22.9	19.2	25.8*	-9.9
CC(=O)NCCC(=O)Nc1cc(F)ccc1C	0.8	4.1	5.5	-3.5	-2.1	-3.4
COc1ccc(-c2nc(C#N)c(N3CCN(c4ccccc4)CC3)o2)cc1	-0.3	1.8	-15.0	-6.6	29.1*	-0.8
COc1cccc(CNC(=O)Cn2nc(C)c3c(C)n(-c4ccc(C)cc4)nc3c2=O)c1OC	-0.4	3.6	-5.0	-7.2	14.2	-5.6
CNS(=O)(=O)c1cc2c3c(cccc3c1)C(=O)NC2=O	-0.3	-3.1	0.3	8.2	21.6	-4.0
COC(=O)c1ccc2c(c1)sc(=NC(=O)CCS(=O)(=O)c1ccccc1)n2C	8.0	18.0*	1.1	-5.6	-1.5	-2.3
O=C(c1cccc(NS(=O)(=O)c2cccc([N+](=O)[O-])c2)c1)N1CCOCC1	3.1	8.3	12.8	-0.8	-12.2	-1.1
Cc1ccc2nc3c(cc2c1)c(C)nn3-c1ccccc1	0.3	30.8*	4.6	-44.1	-7.3	-5.6
O=C(Nc1ccc(C(=O)NCCCN2CCCCC2)cc1)C1=CSCCO1	21.4	-8.4	-5.6	3.9	17.3	-0.6
CC(=O)c1ccc(N2CCN(C(=O)/C=C/c3ccc(S(=O)(=O)NCc4ccco4)cc3)CC2)cc1	21.1	-28.3	-16.0	37.5*	39.2*	-2.9
CCOc1ccccc1CN1CCCC(C(=O)Nc2cccc(-n3cccn3)c2)C1 (stereo not given)	18.2	-22.5	-22.4	-16.0	71.0*	-1.9
CC(Oc1ccc(F)cc1)c1ccnc2nc(/N=C/N(C)C)nn12 (stereo not given)	0.5	2.6	-5.1	-2.6	7.8	-10.7
Cc1cc2c(c(=O)o1)C(CC(C)C)C(C#N)=C(N)O2 (stereo not given)	0.8	8.3	-1.0	-10.4	-0.9	-3.0
COc1ccc(N(CC(=O)N/N=C/c2ccc(C(=O)O)cc2)S(=O)(=O)c2ccc(NC(C)=O)cc2)cc1	0.2	22.1*	3.8	-7.9	-2.0	-3.4
Cc1nc(NC(=O)CSc2nc3ccccc3s2)sc1C(=O)N(C)C	1.4	12.6	25.3*	-10.4	-20.1	1.4
O=C(/C=C1\NC2(CCCC2)Cc2ccccc21)C(=O)N/N=C/c1ccc(O)c(O)c1	-0.6	-14.7	18.8	7.8	-10.5	16.9*
CCOC(=O)c1cnc(SC2CC(=O)N(c3ccc(OC)c(OC)c3)C2=O)nc1N (stereo not given)	3.7	4.0	6.6	-3.0	-1.9	-3.4
COc1ccccc1CNC(=O)c1cnc2sccn2c1=O	0.6	-3.3	-2.0	1.1	-3.0	-2.7
CCN1CCN(CCn2c(=S)[nH]c3ccccc3c2=O)CC1	0.5	-16.8	-24.8	23.4	85.7*	-6.2
Cc1cc(C(=O)CSc2nc3ccccc3[nH]2)c(C)n1Cc1ccco1	19.2	-25.7	-18.4	11.9	40.1*	0.8
CN1C(=O)C(CC(=O)Nc2ccc(F)cc2)N(NC(=O)c2cccc(F)c2)C1=S (stereo not given)	1.1	-18.1	-9.2	4.0	49.5*	0.2
c1cnc(N2CCN(Cc3ccc4c(c3)OCO4)CC2)cn1	1.0	0.8	6.1	-6.0	-9.7	-2.5
COc1cc(/C=C/C(=O)O)cc(S(=O)(=O)NC2CCCC2)c1OC	-1.5	-51.9	2.4	98.1*	0.9	-2.8
CCc1ccccc1NC(=O)CN1CCN(C(=O)CNC(=O)Cc2cccc3ccccc23)CC1	13.2	1.1	2.9	-11.6	-8.1	-2.1
CCOC(=O)C1(C(=O)OCC)NC(=O)CC1CC (stereo not given)	0.9	5.2	6.0	-3.2	-15.7	0.0
O=C(CSc1ccc(-c2ccco2)nn1)NC1CCCC1	0.4	-7.2	5.5	0.7	-9.6	-1.5
